# Data reported in PubChem BioAssay AID624252 (National Center for Advancing Translational Sciences (NCATS), 2012).
# The list shows a part of the results. A call without a number means that no potency is given here. Records with an inconclusive call do not appear. The source made the active and inactive calls. The call rests on the fitted dose curve; in most records, active means well fitted cell-killing curve with a large enough effect; inconclusive means small, poorly fitted or top-dose-only effect; inactive means flat fitted curve, though single readings scatter.
# Assay: qHTS screen for small molecules that inhibit ELG1-dependent DNA repair: Hit Confirmation with Unstimulated Viability Assay;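 further: compound exposure lasted 16 hours before reading; nearly all actives have a fitted effect of over 55% in size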
# Conditions: cell viability counter-screen, luminescence; series mostly up to 45.9 µM
# Source text: Cancer cells divide rapidly compared to normal cells in the body. During cell division, cancer cells need to duplicate their genome by DNA replication. The failure of genome duplication leads to cancer cells' death. Therefore, inhibitors of DNA replication could specifically kill cancer cells. Based on this concept, many chemotherapeutic agents were developed and have been used to treat cancer patients. However, there are a limited number of agents available in the clinical setting, and some of those that do exist have low efficacy and severe side effects. Therefore, if we can find the compounds that effectively block DNA replication either by directly damaging DNA or by inhibiting other cellular mechanisms, the options for cancer treatment will be broadened. With this in mind, we developed a quantitative high-throughput ELG1-luciferase reporter gene assay. Small molecules that specifically block ELG1 function in response to DNA damage can be identified by monitoring the suppression of luciferase activity. Since ELG1 defines a pathway for repairing DNA damage, agents blocking ELG1 function can be used to sensitize cancer cells to chemotherapeutic agents whose mechanism of action involves the induction of DNA damage.
# NIH Molecular Libraries Probe Production Network [MLPCN]
# NIH Chemical Genomics Center [NCGC]
# Assay Provider: Kyungjae Myung, NHGRI, NIH
# For genotoxicity screening, 2,000 cells in 4 uL/well were dispensed into white, solid-bottom 1536-well plates using a solenoid-based dispenser. 23 nL compound or DMSO vehicle were added by a pin tool, the plates were incubated 16 hr at 37 °C and 5% CO2. 5 ul ONE-Glo (Promega) was then added to each plate and following a 30 min incubation at room temperature, luciferase activity was quantified on a ViewLux CCD-based plate reader.
# Potency means the concentration at half of the fitted maximal effect.
row,SMILES,Potency
1,CS(=O)c1ccc(/C=C2\C=Cc3ccccc32)cc1 (stereo not given),inactive
2,Cc1ccc(Nc2nc(N3CCOCC3)nc(N3CCOCC3)n2)cc1Cl,inactive
3,NC(=O)c1sc2nc3c(c(-c4ccccc4)c2c1N)CCC3,inactive
4,Cc1ccccc1NC(=O)CSc1nc2ccc(Nc3nc(N4CCOCC4)nc(N4CCOCC4)n3)cc2s1,inactive
5,OCCCNc1nccc(-c2cc(Nc3cccc(Cl)c3)ncn2)n1,9.97 µM (active)
6,COc1ccc(NC(C)=O)cc1NC(=O)CN1CCN(C2c3ccccc3-c3ccccc32)CC1,inactive
7,CS(=O)(=O)c1ccc2nc(NC(=O)C3CCCCC3)sc2c1,inactive
8,Cc1ccc(C)c(S(=O)(=O)N2CCN(c3ncnc4sccc34)CC2)c1,6.28 µM (active)
9,CC(=O)N1CCc2cc(Br)cc(S(=O)(=O)CCC(=O)Nc3c(C)n(C)n(-c4ccccc4)c3=O)c21,inactive
10,Nc1nnc(SCC(=O)Nc2ccc3nc(SCC(=O)Nc4ccccc4)sc3c2)s1,inactive
11,CC(=O)c1c(C)n(-c2ccc(C)cc2)c2ccc(O)cc12,inactive
12,CCc1ccc(N(CC)c2ncnc3nc[nH]c23)cc1,inactive
13,CC12CCC(C(=O)N3CCN(c4ncccn4)CC3)(c3nc4ccccc4nc31)C2(C)C (stereo not given),inactive
14,COc1ccc(NC(=O)C2CCC(CNc3c(N4CCCCC4)c(=O)c3=O)CC2)c(OC)c1 (stereo not given),25 µM (active)
15,CN(C)c1ccnc2sc3c(=O)n(Cc4ccccc4)cnc3c12,inactive
16,Cc1nnc(N/N=C/c2ccccn2)[nH]c1=O,inactive
17,COc1ccc(-c2nn(-c3ccccc3)cc2/C=C\C(=O)N2CCOCC2)cc1[N+](=O)[O-],inactive
18,CN(CC1CCCO1)S(=O)(=O)c1ccc(C(=O)Nc2ccc(F)cc2)cc1 (stereo not given),inactive
19,COc1ccc(-c2cc(C(=O)N(C)CC(=O)Nc3ccccc3Cl)c3ccccc3n2)cc1OC,inactive
20,O=C(Nn1c(SCc2ccc([N+](=O)[O-])cc2)nc2ccccc2c1=O)c1ccc(F)cc1,inactive
